Measured values as given in the supplement of paper PMC10849652.
Of roughly 8,800 targets only a part is listed; those with a hit were picked by preference. About 0.5% of all pairs of compound and target were hits.

How the values were obtained:
Test in all cases: log2 fold change, soluble protein after heating vs DMSO (PISA); higher = thermal stabilisation; K562 lysate, 10 uM; active = over 0.2 and 3.5 SD of the protein, either way, in both replicates (recomputed)
alvocidib = compound: CN1CC[C@H](c2c(O)cc(O)c3c(=O)cc(-c4ccccc4Cl)oc23)[C@H](O)C1 [alvocidib]
Method in brief: (§1)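 K562 pellets were dounce-homogenised in PBS pH 7.4 containing 1 mM MgCl2, and the crude extract, at 1 mg/mL protein, was exposed to 10 μM compound for 30 min. Aliquots were heated for 3 min across 48°C-58°C, pooled, brought to 0.5% NP-40 at 4°C and spun at 21,000xg for 90 min, with the supernatant taken as soluble protein. TMTpro 16plex LC-MS/MS with equalised channel sums quantified that protein. Values are log-two fold changes in thermal stability relative to solvent controls, taken from duplicates.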

Tubastatin A = compound: CN1CCc2c(c3ccccc3n2Cc2ccc(C(=O)NO)cc2)C1 [Tubastatin A]
Method in brief: as §1

[1] = compound: CNC(=O)C1=CC=CC=C1NC2=NC(=NC=C2Cl)NC3=C(C=C(C=C3)N4CCOCC4)OC
Method in brief: as §1

defactinib = compound: CNC(=O)c1ccc(Nc2ncc(C(F)(F)F)c(NCc3nccnc3N(C)S(C)(=O)=O)n2)cc1 [defactinib]
Method in brief: as §1

[2] = compound: CNc1nc(-c2ccc3c(N)n[nH]c3c2)cc(N2C[C@@H](C(=O)NC3CCCCC3)CC[C@H]2C)n1
Method in brief: as §1

encorafenib = compound: COC(=O)N[C@@H](C)CNc1nccc(-c2cn(C(C)C)nc2-c2cc(Cl)cc(NS(C)(=O)=O)c2F)n1 [encorafenib]
Method in brief: as §1

[3] = compound: COC(=O)[C@H](CCSC)NC(=O)C1=C(C=C(C=C1)NC[C@H](CS)N)C2=CC=CC=C2
Method in brief: as §1

alisertib = compound: COc1cc(Nc2ncc3c(n2)-c2ccc(Cl)cc2C(c2c(F)cccc2OC)=NC3)ccc1C(=O)O [alisertib]
Method in brief: as §1

[4] = compound: COc1cc2nc(-c3cc(F)ccc3O)nc(N[C@@H]3CNC[C@H]3C(C)(C)O)c2cc1OC
Method in brief: as §1

gefitinib = compound: COc1cc2ncnc(Nc3ccc(F)c(Cl)c3)c2cc1OCCCN1CCOCC1 [gefitinib]
Method in brief: as §1

Measured: log2 fold change

FECH isoform 2 (UniProt P22830)
Chain of UniProt P22830 (P22830 whole entry, looked up): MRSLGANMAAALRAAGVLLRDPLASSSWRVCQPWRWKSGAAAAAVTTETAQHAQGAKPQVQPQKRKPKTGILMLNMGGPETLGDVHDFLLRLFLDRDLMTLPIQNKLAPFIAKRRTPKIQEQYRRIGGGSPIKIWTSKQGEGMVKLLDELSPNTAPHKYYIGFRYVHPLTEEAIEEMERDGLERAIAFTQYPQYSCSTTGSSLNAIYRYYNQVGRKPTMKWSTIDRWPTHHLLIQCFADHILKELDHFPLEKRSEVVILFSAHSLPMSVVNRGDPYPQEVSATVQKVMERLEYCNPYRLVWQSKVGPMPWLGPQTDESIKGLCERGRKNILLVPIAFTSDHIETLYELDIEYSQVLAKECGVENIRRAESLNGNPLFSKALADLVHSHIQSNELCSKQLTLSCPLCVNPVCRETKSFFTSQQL
inactive: alvocidib 0.028 | Tubastatin A -0.123 | [1] 0.485 | defactinib -0.056 | [2] 0.664 | encorafenib -0.064 | [3] -0.091 | alisertib -0.191 | [4] 0.225 | gefitinib 0.503

FHOD1 (UniProt Q9Y613)
Chain of UniProt Q9Y613 (Q9Y613 whole entry, looked up): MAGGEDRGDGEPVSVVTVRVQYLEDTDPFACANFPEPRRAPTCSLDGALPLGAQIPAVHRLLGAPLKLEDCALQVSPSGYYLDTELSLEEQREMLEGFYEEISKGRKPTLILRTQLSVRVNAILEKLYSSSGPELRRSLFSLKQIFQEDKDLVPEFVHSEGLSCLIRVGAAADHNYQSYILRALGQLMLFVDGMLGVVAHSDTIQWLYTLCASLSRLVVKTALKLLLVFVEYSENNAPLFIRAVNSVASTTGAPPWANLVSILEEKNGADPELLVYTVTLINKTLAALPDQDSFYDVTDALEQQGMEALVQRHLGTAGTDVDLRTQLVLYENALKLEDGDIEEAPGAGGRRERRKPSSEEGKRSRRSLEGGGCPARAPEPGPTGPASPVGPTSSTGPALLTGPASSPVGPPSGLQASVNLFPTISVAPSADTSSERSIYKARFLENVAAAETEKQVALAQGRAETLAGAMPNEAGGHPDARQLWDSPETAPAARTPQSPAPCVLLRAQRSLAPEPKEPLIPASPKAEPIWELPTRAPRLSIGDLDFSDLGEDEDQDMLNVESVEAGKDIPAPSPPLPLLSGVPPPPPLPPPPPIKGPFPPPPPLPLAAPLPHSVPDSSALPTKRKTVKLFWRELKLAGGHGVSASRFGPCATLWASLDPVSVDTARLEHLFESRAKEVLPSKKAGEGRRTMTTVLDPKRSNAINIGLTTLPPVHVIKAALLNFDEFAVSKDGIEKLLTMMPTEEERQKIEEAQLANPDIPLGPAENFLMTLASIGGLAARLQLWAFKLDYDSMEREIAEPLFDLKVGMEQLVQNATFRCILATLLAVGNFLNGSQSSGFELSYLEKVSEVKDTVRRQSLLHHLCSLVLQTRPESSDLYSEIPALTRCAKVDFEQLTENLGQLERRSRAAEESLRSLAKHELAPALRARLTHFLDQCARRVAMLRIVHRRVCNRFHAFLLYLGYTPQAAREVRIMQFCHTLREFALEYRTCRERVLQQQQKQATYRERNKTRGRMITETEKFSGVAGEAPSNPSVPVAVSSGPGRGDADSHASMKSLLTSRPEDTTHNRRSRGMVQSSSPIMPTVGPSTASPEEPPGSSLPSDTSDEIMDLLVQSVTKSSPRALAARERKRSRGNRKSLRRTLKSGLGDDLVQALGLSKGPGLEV
inactive: alvocidib -0.034 | Tubastatin A -0.129 | [1] 0.014 | defactinib 0.033 | [2] 0.006 | encorafenib 0.021 | [3] 0.028 | alisertib 0.011 | [4] 0.002 | gefitinib -0.013

FAM98A (UniProt Q8NCA5)
inactive: alvocidib 0.042 | Tubastatin A -0.04 | [1] 0.028 | defactinib 0.01 | [2] 0.086 | encorafenib -0.004 | [3] 0.025 | alisertib -0.028 | [4] -0.014 | gefitinib 0.037

FAM120B (UniProt Q96EK7)
Chain of UniProt Q96EK7 (Q96EK7 whole entry, looked up): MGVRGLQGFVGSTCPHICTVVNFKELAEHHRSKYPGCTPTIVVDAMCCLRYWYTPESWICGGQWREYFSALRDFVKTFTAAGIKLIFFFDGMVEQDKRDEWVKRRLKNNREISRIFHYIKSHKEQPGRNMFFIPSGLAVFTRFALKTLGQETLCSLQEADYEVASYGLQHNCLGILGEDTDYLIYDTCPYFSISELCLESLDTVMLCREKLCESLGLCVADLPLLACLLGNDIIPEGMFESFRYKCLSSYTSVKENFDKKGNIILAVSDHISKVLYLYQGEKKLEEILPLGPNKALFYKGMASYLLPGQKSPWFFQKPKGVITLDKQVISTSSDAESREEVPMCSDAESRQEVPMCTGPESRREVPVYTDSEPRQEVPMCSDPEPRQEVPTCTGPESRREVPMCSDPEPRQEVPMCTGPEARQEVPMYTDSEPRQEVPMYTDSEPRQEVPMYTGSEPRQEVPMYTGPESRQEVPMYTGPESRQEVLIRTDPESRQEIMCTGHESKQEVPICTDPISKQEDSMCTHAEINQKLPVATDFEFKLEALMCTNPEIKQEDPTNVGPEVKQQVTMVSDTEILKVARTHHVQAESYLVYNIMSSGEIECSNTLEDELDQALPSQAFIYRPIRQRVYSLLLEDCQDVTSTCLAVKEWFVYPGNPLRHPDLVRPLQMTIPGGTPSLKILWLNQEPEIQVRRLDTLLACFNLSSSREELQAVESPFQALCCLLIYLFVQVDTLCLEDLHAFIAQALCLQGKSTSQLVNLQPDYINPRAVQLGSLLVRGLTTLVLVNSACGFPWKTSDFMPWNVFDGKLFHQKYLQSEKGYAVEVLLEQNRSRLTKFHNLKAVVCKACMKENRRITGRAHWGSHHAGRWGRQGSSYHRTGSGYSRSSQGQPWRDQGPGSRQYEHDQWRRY
inactive: alvocidib -0.005 | Tubastatin A -0.063 | [1] 0.016 | defactinib 0.073 | [2] -0.02 | encorafenib 0.029 | [3] 0.034 | alisertib -0.007 | [4] -0.001 | gefitinib 0.021

DVL2 (UniProt O14641)
inactive: alvocidib 0.002 | Tubastatin A -0.079 | [1] -0.039 | defactinib 0.028 | [2] -0.027 | encorafenib -0.018 | [3] -0.036 | alisertib 0.003 | [4] -0.069 | gefitinib 0.006

FARSA (UniProt Q9Y285)
Chain of UniProt Q9Y285 (Q9Y285 whole entry, looked up): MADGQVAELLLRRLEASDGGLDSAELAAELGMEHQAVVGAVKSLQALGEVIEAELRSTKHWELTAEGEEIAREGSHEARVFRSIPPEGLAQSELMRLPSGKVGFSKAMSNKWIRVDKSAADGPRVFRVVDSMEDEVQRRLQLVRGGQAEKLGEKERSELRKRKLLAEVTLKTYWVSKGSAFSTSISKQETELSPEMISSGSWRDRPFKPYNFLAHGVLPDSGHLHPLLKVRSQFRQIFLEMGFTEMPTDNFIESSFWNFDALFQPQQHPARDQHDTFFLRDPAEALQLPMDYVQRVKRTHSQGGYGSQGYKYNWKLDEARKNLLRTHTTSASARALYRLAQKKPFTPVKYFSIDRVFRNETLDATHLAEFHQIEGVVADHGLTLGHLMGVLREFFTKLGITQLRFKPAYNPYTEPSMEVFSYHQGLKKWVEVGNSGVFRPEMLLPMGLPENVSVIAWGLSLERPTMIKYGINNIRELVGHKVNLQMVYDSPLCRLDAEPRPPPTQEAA
inactive: alvocidib -0.003 | Tubastatin A -0.105 | [1] 0.007 | defactinib 0.045 | [2] 0.019 | encorafenib -0.02 | [3] 0.098 | alisertib 0.01 | [4] 0.017 | gefitinib -0.014

FMNL1 isoform 3 (UniProt O95466)
Chain of UniProt O95466 (O95466 whole entry, looked up): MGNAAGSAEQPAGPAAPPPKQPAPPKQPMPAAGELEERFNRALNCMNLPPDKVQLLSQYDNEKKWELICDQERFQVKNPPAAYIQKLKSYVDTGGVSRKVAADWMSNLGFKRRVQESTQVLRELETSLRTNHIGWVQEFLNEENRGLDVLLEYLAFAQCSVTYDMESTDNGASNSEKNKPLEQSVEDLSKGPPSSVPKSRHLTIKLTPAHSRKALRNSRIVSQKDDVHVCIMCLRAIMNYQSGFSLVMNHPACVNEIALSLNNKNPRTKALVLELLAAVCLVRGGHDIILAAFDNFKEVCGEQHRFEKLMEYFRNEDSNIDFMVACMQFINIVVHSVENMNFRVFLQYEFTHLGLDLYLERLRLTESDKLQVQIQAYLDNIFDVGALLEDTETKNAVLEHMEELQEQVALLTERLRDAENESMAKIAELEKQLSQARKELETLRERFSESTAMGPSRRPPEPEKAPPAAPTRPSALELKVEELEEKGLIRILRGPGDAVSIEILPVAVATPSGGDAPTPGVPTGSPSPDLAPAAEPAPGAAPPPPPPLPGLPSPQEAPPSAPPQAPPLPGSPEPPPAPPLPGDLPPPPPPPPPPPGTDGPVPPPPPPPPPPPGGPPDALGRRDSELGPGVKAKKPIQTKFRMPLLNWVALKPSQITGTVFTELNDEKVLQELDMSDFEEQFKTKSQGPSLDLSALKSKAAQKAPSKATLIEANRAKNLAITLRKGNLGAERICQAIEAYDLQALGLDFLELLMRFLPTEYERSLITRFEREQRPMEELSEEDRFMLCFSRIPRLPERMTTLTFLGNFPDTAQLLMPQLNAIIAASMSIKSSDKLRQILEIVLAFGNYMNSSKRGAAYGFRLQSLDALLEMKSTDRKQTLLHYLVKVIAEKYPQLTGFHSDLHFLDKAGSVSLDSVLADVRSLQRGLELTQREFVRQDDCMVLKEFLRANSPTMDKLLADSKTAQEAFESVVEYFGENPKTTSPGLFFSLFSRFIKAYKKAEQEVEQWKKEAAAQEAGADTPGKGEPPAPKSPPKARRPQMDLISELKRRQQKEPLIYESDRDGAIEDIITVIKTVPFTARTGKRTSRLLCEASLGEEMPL
inactive: alvocidib 0.011 | Tubastatin A -0.053 | [1] 0.015 | defactinib 0.021 | [2] 0.015 | encorafenib 0.093 | [3] 0.018 | alisertib 0.029 | [4] 0.044 | gefitinib -0.061

ENO2 (UniProt P09104)
inactive: Tubastatin A 0.024 | [1] -0.018 | defactinib -0.007 | [2] 0.073 | encorafenib 0.032 | [3] 0.086 | alisertib -0.025 | [4] -0.014 | gefitinib -0.021
active: alvocidib -0.279

FREM2 (UniProt Q5SZK8)
inactive: alvocidib -0.114 | Tubastatin A 0.068 | [1] -0.034 | defactinib -0.005 | [2] -0.038 | encorafenib 0.031 | [3] -0.022 | alisertib 0.098 | [4] -0.013 | gefitinib 0.164

ENO1, A0A2R8YEM5
inactive: alvocidib -0.256 | Tubastatin A 0.104 | [1] 0.021 | defactinib 0.043 | [2] 0.002 | encorafenib 0.031 | [3] -0.035 | alisertib 0.006 | [4] -0.001 | gefitinib 0.035

FAM118B (UniProt Q9BPY3)
Chain of UniProt Q9BPY3 (Q9BPY3 whole entry, looked up): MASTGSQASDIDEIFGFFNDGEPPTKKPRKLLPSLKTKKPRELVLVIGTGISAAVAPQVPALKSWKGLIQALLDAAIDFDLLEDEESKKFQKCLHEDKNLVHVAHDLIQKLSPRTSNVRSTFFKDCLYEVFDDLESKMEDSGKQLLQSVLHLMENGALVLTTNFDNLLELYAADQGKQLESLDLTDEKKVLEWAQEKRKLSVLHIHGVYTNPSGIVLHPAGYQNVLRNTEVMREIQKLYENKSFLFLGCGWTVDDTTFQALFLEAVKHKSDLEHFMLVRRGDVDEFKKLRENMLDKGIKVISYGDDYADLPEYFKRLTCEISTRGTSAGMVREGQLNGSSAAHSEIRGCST
inactive: alvocidib -0.023 | Tubastatin A -0.058 | [1] -0.002 | defactinib 0.037 | [2] -0.009 | encorafenib 0.026 | [3] -0.048 | alisertib -0.011 | [4] -0.043 | gefitinib 0.016

FBLL1 (UniProt A6NHQ2)
inactive: alvocidib -0.009 | Tubastatin A -0.049 | [1] -0.036 | defactinib 0.047 | [2] 0.081 | encorafenib 0.042 | [3] 0.056 | alisertib 0.012 | [4] 0.005 | gefitinib 0.035

FARSB (UniProt Q9NSD9)
Chain of UniProt Q9NSD9 (Q9NSD9 whole entry, looked up): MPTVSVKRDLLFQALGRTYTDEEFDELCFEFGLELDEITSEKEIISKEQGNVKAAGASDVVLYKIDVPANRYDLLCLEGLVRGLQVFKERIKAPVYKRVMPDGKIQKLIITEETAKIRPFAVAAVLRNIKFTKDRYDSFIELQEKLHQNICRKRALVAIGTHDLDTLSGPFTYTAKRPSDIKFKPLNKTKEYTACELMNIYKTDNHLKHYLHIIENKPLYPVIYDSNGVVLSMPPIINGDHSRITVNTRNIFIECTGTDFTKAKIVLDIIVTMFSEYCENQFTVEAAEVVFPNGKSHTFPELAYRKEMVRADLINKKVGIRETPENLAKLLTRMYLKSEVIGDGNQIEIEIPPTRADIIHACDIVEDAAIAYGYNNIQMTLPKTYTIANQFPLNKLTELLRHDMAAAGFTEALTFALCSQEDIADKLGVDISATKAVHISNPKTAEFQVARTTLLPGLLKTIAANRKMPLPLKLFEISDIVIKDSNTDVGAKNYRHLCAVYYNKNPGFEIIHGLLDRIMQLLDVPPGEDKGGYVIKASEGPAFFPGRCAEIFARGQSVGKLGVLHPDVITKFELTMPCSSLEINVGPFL
inactive: alvocidib 0.003 | Tubastatin A -0.056 | [1] -0.012 | defactinib -0.014 | [2] -0.012 | encorafenib -0.029 | [3] 0.067 | alisertib 0.002 | [4] 0.005 | gefitinib -0.013
